From publication PMC12431657, “Discovery and mechanistic insights of dibenzoylmethane as a broad spectrum inhibitor of coronavirus” (PLOS Pathogens, 2025)
Like-named read-outs stand apart in the source and are kept apart here. Out of some 3,300 compounds screened, about 95 (3%) showed an effect of 50% or more. The sample holds strong results, similar compounds and a random draw of the others, so the mix is not that of the screen.

Test system: HCoV-229E
Parameters: species or system Huh-7; HTS, protection from HCoV-229E induced cell death, luminescent cell viability (CellCounting-Lite 2.0), inhibition rate
Conditions: 24 h post infection, 1 h compound pre-incubation, 10 µM, inhibitor

Row | Structure (SMILES) | 229E Inhibition rate [%] | 229E Inhibition rate (229E Inhibition rate, 24 h) [%]
1 | N[C@H](CC(=O)O)C(=O)O [(-)-Aspartic acid] | 9.6 | 
2 | Cc1c(N)nc([C@H](CC(N)=O)NC[C@H](N)C(N)=O)nc1C(=O)N[C@H](C(=O)N[C@H](C)[C@@H](O)[C@H](C)C(=O)N[C@H](C(=O)NCCc1nc(-c2nc(C(=O)NCCC[S+](C)C)cs2)cs1)[C@@H](C)O)[C@@H](O[C@@H]1O[C@@H](CO)[C@@H](O)[C@H](O)[C@@H]1O[C@H]1O[C@H](CO)[C@@H](O)[C@H](OC(N)=O)[C@@H]1O)c1cnc[nH]1 [Bleomycin (sulfate)] | 12.9 | 
3 | CC(C)=CCC[C@H](C)CC=O [(S)-(-)-Citronellal] | 6.7 | 
4 | C[C@@H]1CC[C@@]2(OC1)O[C@H]1C[C@H]3[C@@H]4CC=C5C[C@@H](O)C[C@@H](O[C@@H]6O[C@H](C)[C@H](O)[C@H](O[C@@H]7OC[C@@H](O)[C@H](O)[C@H]7O)[C@H]6O[C@@H]6O[C@@H](C)[C@H](O)[C@@H](O)[C@H]6O)[C@]5(C)[C@H]4CC[C@]3(C)[C@H]1[C@@H]2C [Ophiopogonin D] |  | 50.3
5 | C[C@@H]1CC[C@@]2(OC1)O[C@H]1C[C@H]3[C@@H]4CC=C5C[C@@H](O)C[C@@H](O[C@@H]6O[C@H](C)[C@H](O)[C@H](O[C@@H]7OC[C@@H](O)[C@H](O)[C@H]7O)[C@H]6O[C@@H]6O[C@@H](C)[C@H](O)[C@@H](O)[C@H]6O)[C@]5(C)[C@H]4CC[C@]3(C)[C@H]1[C@@H]2C [Ophiopogonin D'] |  | 6.6
6 | C[C@@H]1CC[C@@]2(OC1)O[C@H]1C[C@H]3[C@@H]4CC=C5C[C@@H](O)C[C@@H](O[C@@H]6O[C@H](C)[C@H](O)[C@H](O[C@@H]7OC[C@@H](O)[C@H](O)[C@H]7O)[C@H]6O[C@@H]6O[C@H](CO)[C@@H](O)[C@H](O)[C@H]6O)[C@]5(C)[C@H]4CC[C@]3(C)[C@H]1[C@@H]2C [Saponin C, from Liriope muscari] | 0 | 
7 | CCC(C)(O)C(=O)O (stereo not shown) [2-Hydroxy-2-methylbutanoic acid] | 0 | 
8 | C[C@@H]1O[C@@H](OC[C@H]2O[C@@H](Oc3c(-c4ccc(O)cc4)oc4cc(O[C@@H]5O[C@@H](C)[C@H](O)[C@@H](O)[C@H]5O)cc(O)c4c3=O)[C@H](O)[C@@H](O)[C@H]2O)[C@H](O)[C@H](O)[C@H]1O [Robinin] | 8.6 | 
9 | C[C@@H]1O[C@@H](OC[C@H]2O[C@@H](Oc3c(-c4ccc(OCCO)c(OCCO)c4)oc4cc(OCCO)cc(O)c4c3=O)[C@H](O)[C@@H](O)[C@@H]2O)[C@H](O)[C@H](O)[C@H]1O [Troxerutin] | 50.2 | 
10 | COc1cc(O)c2c(=O)c(O[C@@H]3O[C@H](CO[C@@H]4O[C@@H](C)[C@H](O)[C@@H](O)[C@H]4O)[C@@H](O)[C@H](O)[C@H]3O)c(-c3ccc(OC)c(O)c3)oc2c1 [Ombuoside] | 41.9 | 
11 | O=C1CCNC(=O)N1 [Dihydrouracil] | 0 | 
12 | COc1c(O)cc2oc3cc4c(c(O)c3c(=O)c2c1CC=C(C)C)CCC(C)(C)O4 [3-Isomangostin] | 11.6 | 
13 | N[C@H](CS)C(=O)O [D-Cysteine] | 6.6 | 
14 | O=C[C@H](O)[C@@H](O)[C@@H](O)[C@H](O)C(=O)O [D-Galacturonic acid (hydrate)] | 6.7 | 
15 | O=C(O)[C@@H](O)[C@H](O)[C@H](O)[C@@H](O)C(=O)O [Mucic acid] | 0 | 
16 | O=C[C@H](O)[C@@H](O)[C@H](O)[C@H](O)C(=O)O [D-Glucuronic acid] | 57.5 | 
17 | CC(C)=CCc1c(O)cc2c(c1O)C(=O)C[C@@H](c1ccc(O)cc1)O2 [(2S)-6-Prenylnaringenin] | 22.5 | 

Row | Structure (SMILES) | 229E Inhibition rate [%] | 229E Inhibition rate (229E Inhibition rate, 24 h) [%]
18 | CC[C@]12C=CCN3CC[C@]4(C(=C(C(=O)OC)C1)Nc1ccccc14)[C@@H]32 [Tabersonine] | 0 | 
19 | O=C(O)CCC(=O)OC[C@@H](NC(=O)C(Cl)Cl)[C@H](O)c1ccc([N+](=O)[O-])cc1 [Chloramphenicol succinate (sodium)] | 54 | 
20 | COC(=O)[C@]1(O)C[C@@H](O)[C@@H](O)[C@H](OC(=O)/C=C/c2ccc(O)c(O)c2)C1 [3-O-Caffeoylquinic acid methyl ester] | 24.2 | 
21 | COc1cc(CCC(=O)O)cc(OC)c1OC [3-(3,4,5-Trimethoxyphenyl)propanoic acid] | 55.1 | 
22 | COc1cc(CCC(=O)O)ccc1O [Dihydroferulic acid] | 28.8 | 
23 | COc1cc(C(=O)O)cc(OC)c1OC [3,4,5-Trimethoxybenzoic acid] | 11.2 | 
24 | C[C@H](CCC(=O)O)[C@H]1CC[C@H]2[C@@H]3[C@H](O)C[C@@H]4CC(=O)CC[C@]4(C)[C@H]3C[C@H](O)[C@]12C [3-Oxocholic acid] | 4.2 | 
25 | CC[C@H](CC[C@@H](C)[C@H]1CC[C@H]2[C@@H]3CC[C@H]4C[C@@H](O)CC[C@]4(C)[C@H]3CC[C@]12C)C(C)C [Stigmastanol] | 12.4 | 
26 | O=c1cc(-c2ccc(O)c(O)c2)oc2cc(O[C@@H]3O[C@H](CO)[C@@H](O)[C@H](O)[C@H]3O)c(O)c(O)c12 [6-Hydroxyluteolin 7-glucoside] | 5.1 | 
27 | O=c1cc(-c2ccc(O)cc2)oc2cc(O)c([C@@H]3O[C@H](CO)[C@@H](O)[C@H](O)[C@H]3O)c(O)c12 [Isovitexin] | 21 | 
28 | O=c1cc(-c2ccc(O)c(O)c2)oc2c([C@@H]3O[C@H](CO)[C@@H](O)[C@H](O)[C@H]3O)c(O)cc(O)c12 [Orientin] | 55 | 
29 | O=c1cc(-c2ccc(O)cc2)oc2c([C@@H]3O[C@H](CO)[C@@H](O[C@@H]4O[C@H](CO)[C@@H](O)[C@H](O)[C@H]4O)[C@H](O)[C@H]3O)c(O)cc(O)c12 [4”-O-Glucosylvitexin] | 19 | 
30 | COc1cc2oc(-c3ccc(O)cc3)cc(=O)c2c(O)c1[C@@H]1O[C@H](CO)[C@@H](O)[C@H](O)[C@H]1O[C@@H]1O[C@H](CO)[C@@H](O)[C@H](O)[C@H]1O [Spinosin] | 16.9 | 
31 | O=c1cc(-c2ccc(O)c(O)c2)oc2c([C@@H]3O[C@H](CO)[C@@H](O)[C@H](O)[C@H]3O[C@H]3O[C@@H](CO)[C@@H](O)[C@@H](O)[C@@H]3O)c(O)cc(O)c12 [2"-O-beta-L-galactopyranosylorientin] | 6.8 | 
32 | O=c1cc(-c2ccc(O)cc2)oc2cc(O)c([C@@H]3O[C@H](CO)[C@@H](O)[C@H](O)[C@H]3O[C@@H]3O[C@H](CO)[C@@H](O)[C@H](O)[C@H]3O)c(O)c12 [Meloside A] | 56.2 | 
33 | O=c1cc(-c2ccc(O)cc2)oc2cc(O)c([C@@H]3O[C@H](CO)[C@@H](O)[C@H](O)[C@H]3O[C@@H]3OC[C@H](O)[C@H](O)[C@H]3O)c(O)c12 [Isovitexin 2''-O-arabinoside] | 22.1 | 
34 | O=c1cc(-c2ccc(O)c(O)c2)oc2cc(O)c([C@@H]3O[C@H](CO)[C@@H](O)[C@H](O)[C@H]3O)c(O)c12 [Isoorientin] | 51.3 | 
